Structures are written as SMILES. This is one part of the list. A number with no mark means an inactive call. Calls of active or inactive are those of the source. Rule as the data show it: active = activation above about 19%; inactive = the rest. Residues, ends and D or L forms follow the SMILES beside them.

For the test, the target named is cAMP-dependent protein kinase type II-beta regulatory subunit (Homo sapiens) (UniProt P31323). The experiment in a line: activators of PKA-R2B holoenzyme, confirmation, biochemical, fluorescence polarization, human (AID 504797). The following applies: PKA-R2B complex, at 11.4 µM, stronger effect = higher value. On the technique in general: Fluorescence polarisation rises when a labelled molecule tumbles more slowly, as on binding a larger partner.
Sequence of cAMP-dependent protein kinase type II-beta regulatory subunit (Homo sapiens) (P31323 whole entry, looked up): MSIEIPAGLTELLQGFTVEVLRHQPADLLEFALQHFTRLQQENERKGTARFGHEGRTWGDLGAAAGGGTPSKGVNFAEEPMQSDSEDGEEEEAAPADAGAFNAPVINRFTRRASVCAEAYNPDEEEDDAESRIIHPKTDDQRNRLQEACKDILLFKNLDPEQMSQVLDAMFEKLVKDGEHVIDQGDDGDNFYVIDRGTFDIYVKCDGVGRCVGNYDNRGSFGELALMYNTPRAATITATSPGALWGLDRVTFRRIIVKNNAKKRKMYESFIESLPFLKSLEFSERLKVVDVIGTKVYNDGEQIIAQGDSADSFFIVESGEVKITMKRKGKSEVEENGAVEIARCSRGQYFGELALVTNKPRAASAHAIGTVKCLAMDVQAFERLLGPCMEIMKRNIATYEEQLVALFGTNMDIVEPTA
Regarding `COc1ccc(C/C(C)=N/NC(=O)c2ccncc2)cc1`, the activation was 0.21%.

`COc1ccc(CC(NC(C)=O)C(=O)NC2CCN(C(=O)c3ccc(Cl)cc3)CC2)cc1` (stereo not drawn): the activation was 2.1%.

Take `CCCC(=O)Nc1ncnc2c1ncn2[C@@H]1O[C@@H]2OP(=O)(O)OC[C@H]2[C@H]1OC(=O)CCC`: the activation is 36.6% (active).

With `CC(C)(C)c1nnc(N/N=C/c2ccc(O)cc2)n(N)c1=O`, the activation is 3.54%.

As for `O=C(O)C1=C(C(=O)O)C2CCC1C2`, the activation is -0.5%.

For `N#Cc1ccccc1CN1C(=O)S/C(=C/c2cccn2-c2cccc(C(=O)O)c2)C1=O`, the activation is 19.4% (active).

For `O=C(CN(C(=O)CCC(=O)Nc1nccs1)c1ccc(F)cc1)NCc1ccc2c(c1)OCO2`, the activation was 3.19%.

Take `COc1ccc([N+](=O)[O-])cc1C1NN=C(c2cccc3ccccc23)S1` (stereo not drawn): the activation was 1.59%.

`COc1cccc(Nc2nnc(SCC(=O)N3CC(C)OC(C)C3)s2)c1` (stereo not drawn): the activation was 1.96%.

Turning to `O=S(=O)(NCCNS(=O)(=O)c1ccccc1)c1ccccc1`, the activation is 4.44%.

In the case of `O=C(CCCN1C(=O)c2cccc3cccc(c23)C1=O)N1CCN(Cc2ccc3c(c2)OCO3)CC1`, the activation is -2.59%.

For `O=C(CNC(=O)c1ccccc1)NCC(=O)OCC(=O)c1ccccc1` (HELM PEPTIDE1{[O=C(c1ccccc1)[*:2]].G.G.[O=C(CO[*:1])c1ccccc1]}$$$$V2.0), the activation was 3.61%.

Take `CC(C)(C)c1ccc(C(=O)N2CCC(C(=O)N3CCCCC3)CC2)cc1`: the activation was -0.14%.

Values taken from PubChem BioAssay AID504797 (The Scripps Research Institute Molecular Screening Center, 2011).
